Structures are written as SMILES. Screen size: about 16,000 compounds; about 5,800 (36%) were called active. Another 23% or so got no clear call; they are omitted. Calls come from the whole dose curve; as a rule, active = well fitted curve in the direction sought with a large enough effect; inconclusive = small, poorly fitted or top-dose-only effect, or effect the other way; inactive = no such curve, though single readings can be large or run the other way. The list shows a part of the results.

This note sets out measurements from PubChem BioAssay AID1851 (National Center for Advancing Translational Sciences (NCATS), 2009).
% is set by controls: 0 for no effect and ±100 for the full control effect.

The target of this test is Cytochrome P450 2C19 (Homo sapiens) (UniProt P33261). The experiment in a line: Cytochrome panel assay with activity outcomes. The settings on record: recombinant CYP, pro-luciferin dealkylation, luminescence, p450-cyp2c19; series mostly up to 57.1 µM; activity, negative = inhibition: at the top concentration.
Cytochrome P450 2C19 (Homo sapiens), sequence (P33261 whole entry, looked up): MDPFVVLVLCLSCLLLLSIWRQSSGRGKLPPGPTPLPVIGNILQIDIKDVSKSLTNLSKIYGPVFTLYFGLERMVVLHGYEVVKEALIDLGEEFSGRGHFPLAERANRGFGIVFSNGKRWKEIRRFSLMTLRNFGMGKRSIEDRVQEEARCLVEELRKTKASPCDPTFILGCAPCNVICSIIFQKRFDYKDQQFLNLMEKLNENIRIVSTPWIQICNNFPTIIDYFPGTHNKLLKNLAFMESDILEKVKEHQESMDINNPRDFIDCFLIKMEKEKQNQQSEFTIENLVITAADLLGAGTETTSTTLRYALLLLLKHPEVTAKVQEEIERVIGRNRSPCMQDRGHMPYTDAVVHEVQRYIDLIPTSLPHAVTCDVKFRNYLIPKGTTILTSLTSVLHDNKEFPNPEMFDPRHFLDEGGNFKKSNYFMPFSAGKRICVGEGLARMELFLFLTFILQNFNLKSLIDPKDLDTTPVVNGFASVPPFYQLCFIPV
As a reminder, the AC50 is the concentration giving half of the maximal activity seen. Take `N#Cc1c(-c2ccccc2)nc2n(c1=O)CCS2`: the half-maximal activity concentration (AC50) was 15.8 µM (active). In the case of `CCOc1ccc(-c2nnn(CC(=O)Nc3cc(OC)ccc3OC)n2)cc1OCC`, the half-maximal activity concentration (AC50) was 5.62 µM (active). As for `c1ccc2c(c1)c1ccccc1n2Cn1c2ccccc2c2ccccc21`, the half-maximal activity concentration (AC50) was 0.398 µM (active). On to `Cc1ccccc1-c1nc(NC2CC2)c2ccccc2n1`, for which the “activity, negative = inhibition” value is -33.8% (inactive). Regarding `Cn1c(C(=O)N2COCC2(C)C)cc2c(=O)n3ccccc3nc21`, the “activity, negative = inhibition” value is -15.8% (inactive). `N#CC1=C(N)OC2=C(C(=O)CCC2)C12CCC1(CC2)OCCO1`: the “activity, negative = inhibition” value was -60.8% (inactive). Consider `CN(Cc1ccco1)c1cc(-c2ccccc2Cl)ncn1`, for which the AC50 was 7.94 µM (active). For `CCOc1ccccc1OCCOc1ccc(F)cc1`, the AC50 was 4.47 µM (active). `Cc1ccc(OCC(=O)NNC(=O)c2cc3ccccc3o2)cc1`: the “activity, negative = inhibition” value was -12.6% (inactive). Take `O=C1CC(N2CCOCC2)C(=O)N1c1cccc(Cl)c1` (stereo not given): the AC50 is 8.91 µM (active). Take `CCCCCNCc1cccc(Br)c1`: the AC50 was 11.2 µM (active). On the same count and under the same terms, under `O=C(COc1cccc2ccccc12)NNC(=O)c1cccs1` stands 10 µM (active); under `CCCCCN=c1ccn(Cc2ccccc2)c2ccccc12`, 0.251 µM (active). Regarding `NNC(=O)CNC(c1ccccc1)c1cc(Br)ccc1NC(=O)c1ccccc1Br` (stereo not given), the AC50 was 7.08 µM (active).

As to `c1ccc(CNc2ccnc(-c3ccoc3)n2)cc1`, the concentration at half-maximal activity (AC50) is 3.98 µM (active).

With `FC(F)(F)c1ccccc1-c1ccc2ncnc(N3CCOCC3)c2c1`, the AC50 was 0.631 µM (active). `CC(C)OCCCN1CN(S(=O)(=O)c2cccc(Cl)c2)c2nc3ccccc3nc21`: the AC50 is 3.16 µM (active). For the compound `Cc1nnc(S(=O)(=O)c2ccc(N=Nc3c(N)nc(N)nc3N)cc2)s1`, the “activity, negative = inhibition” value is 32.1% [at 11.4 µM] (inactive).

Take `Cc1cc2nc(-c3ccc(SCC(=O)N4CCc5ccccc54)nc3)[nH]c2cc1C`: the concentration at half-maximal activity (AC50) is 3.98 µM (active). In the case of `Cc1cc(OC(=O)c2ccccc2Cl)cc(=O)n1C`, the “activity, negative = inhibition” value was -13.3% (inactive). Consider `COc1ccc(C(=O)NC(=S)NC(C)(C)C)cc1Br`, for which the half-maximal activity concentration (AC50) was 3.55 µM (active).

Turning to `COc1ccc(Oc2ncc3nc(C)c(=O)n(-c4ccc(OC)cc4)c3n2)cc1`, the “activity, negative = inhibition” value was -22% (inactive).

As to `CO[C@H]1COC(=O)C/C=C\[C@H](C)[C@@H](OC)COC(=O)[C@H](Cc2ccccc2)NC(=O)C/C=C\[C@@H]1C`, the activity, negative = inhibition is -37.5% [at 11.4 µM] (inactive).

Turning to `O=S(=O)(c1ccccc1)N1CCC2(CCN(Cc3nccs3)CC2)CC1`, the “activity, negative = inhibition” value is -13.1% (inactive). Turning to `C[N+](C)(CCCOc1ccccc1)c1ccccc1`, the activity, negative = inhibition is -7.56% [at 25.6 µM] (inactive). Take `Cn1cnc2c(NC3CCCC3)ncnc21`: the “activity, negative = inhibition” value is -28% (inactive).

Regarding `CCOC(=O)c1oc2ccccc2c1NC(=O)c1cc(OC)cc(OC)c1`, the AC50 is 25.1 µM (active). As to `CCCCCCC(C)n1cc(C(C)=O)c(=O)[nH]c1=O` (stereo not given), the half-maximal activity concentration (AC50) was 15.8 µM (active). As to `CCN(/C=N/c1sc2c(c1C#N)CCCCC2)CC`, the AC50 is 1.26 µM (active). Regarding `CC(=O)c1cc(C#N)c(Oc2cccc(C(F)(F)F)c2)nc1C`, the AC50 is 11.2 µM (active). Consider `Cc1cccc(Oc2ncc(-c3ccc(Cl)cc3)cn2)c1C`, for which the AC50 is 14.1 µM (active). `COc1ccccc1CN1CC2(CCN(C(=O)c3ccncc3)CC2)C1`: the “activity, negative = inhibition” value is -42.2% (inactive). As for `c1ccc2c(NCCN3CCOCC3)nc(-c3ccoc3)nc2c1`, the “activity, negative = inhibition” value is -14.3% (inactive). For `Oc1ccc(Cn2c(-c3ccc(O)cc3)nc3ccccc32)cc1`, the activity, negative = inhibition was 87.1% [at 11.4 µM] (inactive). In the case of `CCOc1cc(C#N)c(NC(=O)c2cccnc2)cc1OCC`, the “activity, negative = inhibition” value was -11.4% (inactive). In the case of `C[C@](N)(Cc1ccc(O)c(O)c1)C(=O)O`, the “activity, negative = inhibition” value was 26% (inactive). Still for that read-out and setting: under `O=C(c1ccc(Cl)cc1)N1CCN(C(=O)c2ccco2)CC1` stands -25.8% (inactive). `CC(=O)OCC(=O)[C@@]1(OC(C)=O)[C@H](C)C[C@H]2[C@@H]3C[C@H](F)C4=CC(=O)C=C[C@@]4(C)[C@]3(F)[C@H](O)C[C@@]21C`: the “activity, negative = inhibition” value was -34.6% [at 25.6 µM] (inactive). For `COc1ccc(C(C(=O)NC2CCCCC2)N(C(=O)c2sc(C)nc2C)c2ccc(OC)cc2)cc1` (stereo not given), the half-maximal activity concentration (AC50) was 14.1 µM (active). As to `O=C(CCc1ccc(S(=O)(=O)NC2CCCCC2)cc1)N(Cc1ccccc1)Cc1ccccc1`, the AC50 was 1.41 µM (active). As for `CCn1c(SCc2cccc(C)c2)nnc1-c1ccccc1`, the half-maximal activity concentration (AC50) is 0.501 µM (active). With `Cc1ccc(Cn2cccc(NC(=O)NC3CCCCC3)c2=O)cc1`, the AC50 is 14.1 µM (active).

With `COc1ccc(-c2cc(C3CCN(c4cc(Cl)nc(N)n4)CC3)[nH]n2)cc1`, the AC50 is 3.16 µM (active). For `CCN1C(=O)[C@H]2[C@H]3[C@H](O)[C@H](O)C/C(=N/O[C@@H]4O[C@H](COC(C)=O)[C@@H](OC(C)=O)[C@H](OC(C)=O)[C@H]4OC(C)=O)[C@@H]3CC[C@@H]2C1=O`, the activity, negative = inhibition was 34.2% [at 11.4 µM] (inactive). As for `Cc1ccc(-c2nnc(-c3ccc4ccccc4c3)o2)cc1`, the “activity, negative = inhibition” value was 10.3% [at 11.4 µM] (inactive).
